The record followed here is PMC7862700, “An all-to-all approach to the identification of sequence-specific readers for epigenetic DNA modifications on cytosine”.

Test in all cases: DAPPL (digital affinity profiling via proximity ligation, sequencing); 10 mM Tris-HCl pH 7.5, 50 mM NaCl, 1 mM DTT, 4% glycerol, room temperature, 30 min; GST-TFs on glutathione beads, 16-mer random dsDNA library, 0.1% formaldehyde crosslink after washing; high values mean tight binding
Test [1] has as its target T1, FEV (Homo sapiens, UniProt Q99581 1-238).
T1 sequence: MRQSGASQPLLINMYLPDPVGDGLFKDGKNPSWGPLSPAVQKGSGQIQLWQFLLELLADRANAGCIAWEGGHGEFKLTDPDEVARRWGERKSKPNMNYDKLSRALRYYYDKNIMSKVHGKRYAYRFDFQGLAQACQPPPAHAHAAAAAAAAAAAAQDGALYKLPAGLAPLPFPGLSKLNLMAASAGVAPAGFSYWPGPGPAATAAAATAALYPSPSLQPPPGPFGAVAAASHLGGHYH
Particulars: protein: recombinant; tags: N-terminal GST; dsDNA, one strand shown. In outline: (§1)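 Yeast served to express human transcription factors as GST fusions, which were then captured on glutathione beads and labelled with DNA barcodes. Pooled with a tag-only sample, they were incubated with 200 nmole of a 16-mer random double-stranded DNA library for 30 min at room temperature in Tris/NaCl/DTT/glycerol buffer, washed, crosslinked with 0.1% formaldehyde, ligated by proximity, amplified by PCR and sequenced. Dividing each hexamer's read frequency for a factor by its frequency for the tag-only sample gives the binding signal.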

Test [2] has as its target ETV5 (Homo sapiens, UniProt P41161 1-510). As to conditions: protein: recombinant; tags: N-terminal GST; dsDNA, one strand shown. Put shortly:
as §1

The target of test [3] is HSF1 (Homo sapiens, UniProt Q00613 1-529). Particulars: protein: recombinant; tags: N-terminal GST; chain copies: 3; dsDNA, one strand shown. In outline:
as §1

For test [4], the target named is T2, SPIC (Homo sapiens, UniProt Q8N5J4 1-248).
T2 sequence: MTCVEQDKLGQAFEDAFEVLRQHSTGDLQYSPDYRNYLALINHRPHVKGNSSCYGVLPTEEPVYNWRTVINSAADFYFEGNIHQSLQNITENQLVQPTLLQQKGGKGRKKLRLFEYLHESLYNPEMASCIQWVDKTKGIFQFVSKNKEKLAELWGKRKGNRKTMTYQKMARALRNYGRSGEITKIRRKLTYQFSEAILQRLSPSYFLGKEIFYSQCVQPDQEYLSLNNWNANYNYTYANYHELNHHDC
As to conditions: protein: recombinant; tags: N-terminal GST; dsDNA, one strand shown. In outline: as §1

For test [5], the target named is ELF4 (Homo sapiens, UniProt Q99607 1-663). Particulars: protein: recombinant; tags: N-terminal GST; dsDNA, one strand shown. In outline:
as §1

Test [6] addresses T3, ELK4 (Homo sapiens, UniProt P28324-2 1-405).
T3 sequence: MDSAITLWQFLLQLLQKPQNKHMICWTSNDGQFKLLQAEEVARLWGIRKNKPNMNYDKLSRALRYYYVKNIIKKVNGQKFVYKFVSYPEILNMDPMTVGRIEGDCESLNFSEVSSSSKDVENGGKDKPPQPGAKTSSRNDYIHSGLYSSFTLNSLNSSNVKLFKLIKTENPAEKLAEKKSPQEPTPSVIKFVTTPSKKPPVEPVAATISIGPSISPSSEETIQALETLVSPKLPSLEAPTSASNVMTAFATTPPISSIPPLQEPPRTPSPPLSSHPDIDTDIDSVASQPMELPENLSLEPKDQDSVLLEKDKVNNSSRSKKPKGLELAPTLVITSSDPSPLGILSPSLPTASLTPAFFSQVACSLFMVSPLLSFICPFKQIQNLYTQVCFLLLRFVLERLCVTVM
As to conditions: protein: recombinant; tags: N-terminal GST; dsDNA, one strand shown. In outline: as §1

Test [7] has as its target T4, ETV2 (Homo sapiens, UniProt O00321 1-342).
T4 sequence: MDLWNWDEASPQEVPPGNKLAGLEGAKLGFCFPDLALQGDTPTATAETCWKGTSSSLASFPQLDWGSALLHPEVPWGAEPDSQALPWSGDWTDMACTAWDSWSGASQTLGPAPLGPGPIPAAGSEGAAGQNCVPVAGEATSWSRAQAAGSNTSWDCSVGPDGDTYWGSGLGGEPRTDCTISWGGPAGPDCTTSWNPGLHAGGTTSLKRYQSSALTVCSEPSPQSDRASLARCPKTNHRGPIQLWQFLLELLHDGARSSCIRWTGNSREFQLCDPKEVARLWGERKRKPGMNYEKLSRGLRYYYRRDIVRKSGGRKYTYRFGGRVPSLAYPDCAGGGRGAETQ
Particulars: protein: recombinant; tags: N-terminal GST; dsDNA, one strand shown. Put shortly: as §1

Test [8] deals with T5, ELF3 (Homo sapiens, UniProt P78545 1-371).
T5 sequence: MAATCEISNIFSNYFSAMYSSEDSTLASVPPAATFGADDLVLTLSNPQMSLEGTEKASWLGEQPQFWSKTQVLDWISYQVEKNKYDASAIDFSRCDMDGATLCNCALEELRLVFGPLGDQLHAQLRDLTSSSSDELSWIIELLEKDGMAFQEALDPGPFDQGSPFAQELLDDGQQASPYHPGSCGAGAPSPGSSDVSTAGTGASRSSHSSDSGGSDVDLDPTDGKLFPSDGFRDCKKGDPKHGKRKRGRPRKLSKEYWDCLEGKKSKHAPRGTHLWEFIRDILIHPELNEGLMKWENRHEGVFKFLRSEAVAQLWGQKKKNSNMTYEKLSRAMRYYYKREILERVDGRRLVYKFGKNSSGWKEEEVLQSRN
Particulars: protein: recombinant; tags: N-terminal GST; dsDNA, one strand shown. In outline:
as §1

Test [9] addresses CRX (Homo sapiens, UniProt O43186 1-299). Particulars: protein: recombinant; tags: N-terminal GST; dsDNA, one strand shown. Put shortly: as §1
Test [10] concerns the target ETV1 (Homo sapiens, UniProt P50549 1-477). Particulars: protein: recombinant; tags: N-terminal GST; dsDNA, one strand shown. In outline: as §1

Sequence of ETV5 (P41161 whole entry): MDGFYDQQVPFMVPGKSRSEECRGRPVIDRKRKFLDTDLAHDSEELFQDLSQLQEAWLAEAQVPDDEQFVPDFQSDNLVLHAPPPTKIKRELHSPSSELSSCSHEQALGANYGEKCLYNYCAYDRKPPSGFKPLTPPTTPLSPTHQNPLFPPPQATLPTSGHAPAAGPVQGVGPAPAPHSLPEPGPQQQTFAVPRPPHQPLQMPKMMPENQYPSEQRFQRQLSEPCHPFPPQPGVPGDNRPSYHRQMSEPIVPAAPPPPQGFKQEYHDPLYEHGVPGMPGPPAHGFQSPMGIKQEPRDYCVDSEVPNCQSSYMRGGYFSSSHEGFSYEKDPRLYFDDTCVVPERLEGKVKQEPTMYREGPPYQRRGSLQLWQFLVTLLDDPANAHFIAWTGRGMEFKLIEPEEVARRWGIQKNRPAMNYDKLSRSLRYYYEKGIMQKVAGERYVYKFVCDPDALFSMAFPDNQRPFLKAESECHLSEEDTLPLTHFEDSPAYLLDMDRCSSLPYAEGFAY
Sequence of CRX (O43186 whole entry): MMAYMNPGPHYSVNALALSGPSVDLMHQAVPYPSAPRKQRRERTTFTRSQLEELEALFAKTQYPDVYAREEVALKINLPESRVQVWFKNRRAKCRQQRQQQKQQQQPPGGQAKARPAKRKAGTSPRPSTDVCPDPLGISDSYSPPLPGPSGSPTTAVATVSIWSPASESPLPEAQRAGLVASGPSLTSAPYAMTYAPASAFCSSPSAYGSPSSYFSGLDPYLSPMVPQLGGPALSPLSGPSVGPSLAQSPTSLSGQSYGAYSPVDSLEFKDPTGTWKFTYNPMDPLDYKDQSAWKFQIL
Sequence of ELF4 (Q99607 whole entry): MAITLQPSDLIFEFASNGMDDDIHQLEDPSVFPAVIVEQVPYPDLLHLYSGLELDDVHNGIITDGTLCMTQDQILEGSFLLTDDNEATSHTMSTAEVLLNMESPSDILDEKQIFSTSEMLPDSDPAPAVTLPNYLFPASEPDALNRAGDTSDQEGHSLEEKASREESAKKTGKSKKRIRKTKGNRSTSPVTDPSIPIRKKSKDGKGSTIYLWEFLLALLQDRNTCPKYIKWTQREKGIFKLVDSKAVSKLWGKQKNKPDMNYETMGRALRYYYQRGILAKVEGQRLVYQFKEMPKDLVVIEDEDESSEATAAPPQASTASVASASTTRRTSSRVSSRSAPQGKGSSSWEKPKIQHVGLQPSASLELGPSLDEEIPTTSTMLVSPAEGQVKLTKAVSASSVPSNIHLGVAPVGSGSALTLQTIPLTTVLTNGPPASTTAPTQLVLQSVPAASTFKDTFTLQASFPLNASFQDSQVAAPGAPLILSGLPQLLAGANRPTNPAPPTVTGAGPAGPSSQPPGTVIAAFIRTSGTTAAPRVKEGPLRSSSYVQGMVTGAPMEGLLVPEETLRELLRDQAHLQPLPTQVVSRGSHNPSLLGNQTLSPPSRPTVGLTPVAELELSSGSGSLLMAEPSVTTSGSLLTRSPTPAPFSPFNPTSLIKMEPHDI
Sequence of ETV1 (P50549 whole entry): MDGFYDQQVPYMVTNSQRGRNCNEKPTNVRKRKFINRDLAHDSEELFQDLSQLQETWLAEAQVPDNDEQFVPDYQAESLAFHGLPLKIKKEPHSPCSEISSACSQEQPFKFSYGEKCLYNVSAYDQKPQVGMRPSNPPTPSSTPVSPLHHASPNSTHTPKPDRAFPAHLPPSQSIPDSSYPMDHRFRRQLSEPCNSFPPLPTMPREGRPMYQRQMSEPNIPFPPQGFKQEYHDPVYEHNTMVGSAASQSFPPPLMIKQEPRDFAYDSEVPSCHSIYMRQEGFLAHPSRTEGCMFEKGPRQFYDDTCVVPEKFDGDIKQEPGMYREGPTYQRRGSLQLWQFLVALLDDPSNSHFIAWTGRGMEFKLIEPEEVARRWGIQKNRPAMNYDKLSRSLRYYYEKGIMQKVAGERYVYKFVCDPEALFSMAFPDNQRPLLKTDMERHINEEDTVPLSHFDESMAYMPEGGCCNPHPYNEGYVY
Sequence of HSF1 (Q00613 whole entry): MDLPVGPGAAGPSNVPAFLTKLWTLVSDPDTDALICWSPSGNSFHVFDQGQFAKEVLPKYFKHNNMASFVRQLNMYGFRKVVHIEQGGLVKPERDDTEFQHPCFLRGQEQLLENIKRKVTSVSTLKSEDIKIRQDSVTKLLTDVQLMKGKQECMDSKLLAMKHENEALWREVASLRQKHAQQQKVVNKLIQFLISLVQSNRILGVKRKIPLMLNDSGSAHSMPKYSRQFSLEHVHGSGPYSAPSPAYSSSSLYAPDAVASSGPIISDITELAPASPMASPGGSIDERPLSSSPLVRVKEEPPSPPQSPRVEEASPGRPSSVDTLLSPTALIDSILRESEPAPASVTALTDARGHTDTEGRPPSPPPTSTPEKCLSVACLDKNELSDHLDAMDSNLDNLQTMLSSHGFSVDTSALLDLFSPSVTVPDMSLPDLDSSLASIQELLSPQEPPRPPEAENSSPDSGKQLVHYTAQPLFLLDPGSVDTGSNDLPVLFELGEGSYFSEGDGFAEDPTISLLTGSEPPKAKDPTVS

CGAATT: the binding signal was 1.14 fold enrichment (6-mer frequency, TF over GST control) in [1]; 1.21 fold enrichment (6-mer frequency, TF over GST control) in test [2]; 1.79 fold enrichment (6-mer frequency, TF over GST control) in test [3]; 1.25 fold enrichment (6-mer frequency, TF over GST control) in test [4]; 1.17 fold enrichment (6-mer frequency, TF over GST control) in test [5]; 1.36 fold enrichment (6-mer frequency, TF over GST control) in test [6]. Moreover, the binding signal was 1.02 fold enrichment (6-mer frequency, TF over GST control) in test [7]; 1.18 fold enrichment (6-mer frequency, TF over GST control) in test [8]; 1.63 fold enrichment (6-mer frequency, TF over GST control) in test [9]; 1.15 fold enrichment (6-mer frequency, TF over GST control) in test [10].

With AAAAAA, the binding signal was 1.37 fold enrichment (6-mer frequency, TF over GST control) in test [1]; 1.35 fold enrichment (6-mer frequency, TF over GST control) in [2]; 1.41 fold enrichment (6-mer frequency, TF over GST control) in test [3]; 1.29 fold enrichment (6-mer frequency, TF over GST control) in test [4]; 1.37 fold enrichment (6-mer frequency, TF over GST control) in test [5]; 1.23 fold enrichment (6-mer frequency, TF over GST control) in test [6]. Further, the binding signal was 1.35 fold enrichment (6-mer frequency, TF over GST control) in test [7]; 1.26 fold enrichment (6-mer frequency, TF over GST control) in test [8]; 1.22 fold enrichment (6-mer frequency, TF over GST control) in test [9]; 1.27 fold enrichment (6-mer frequency, TF over GST control) in test [10].

As for AGGCTC, the binding signal in [1] was 1.06 fold enrichment (6-mer frequency, TF over GST control); in test [2], 1.02 fold enrichment (6-mer frequency, TF over GST control); in [3] it was 1.14 fold enrichment (6-mer frequency, TF over GST control); in [4], 1.15 fold enrichment (6-mer frequency, TF over GST control); in [5] it was 1.07 fold enrichment (6-mer frequency, TF over GST control); in test [6], 1.06 fold enrichment (6-mer frequency, TF over GST control). In addition, the binding signal in test [7] was 1.01 fold enrichment (6-mer frequency, TF over GST control); in test [8], 1.02 fold enrichment (6-mer frequency, TF over GST control); in test [9], 1.29 fold enrichment (6-mer frequency, TF over GST control); in test [10] it was 1.06 fold enrichment (6-mer frequency, TF over GST control).

For CCCGGA, the binding signal in [1] is 2.77 fold enrichment (6-mer frequency, TF over GST control); in [2], 3.14 fold enrichment (6-mer frequency, TF over GST control); in test [3], 1.14 fold enrichment (6-mer frequency, TF over GST control); in [4] it was 2.52 fold enrichment (6-mer frequency, TF over GST control); in test [5], 2.6 fold enrichment (6-mer frequency, TF over GST control); in test [6], 2.16 fold enrichment (6-mer frequency, TF over GST control). In addition, the binding signal was 2.55 fold enrichment (6-mer frequency, TF over GST control) in test [7]; 2.88 fold enrichment (6-mer frequency, TF over GST control) in [8]; 1.03 fold enrichment (6-mer frequency, TF over GST control) in test [9]; 2.98 fold enrichment (6-mer frequency, TF over GST control) in test [10].

As to AATCGC, the binding signal in test [1] was 1.08 fold enrichment (6-mer frequency, TF over GST control); in [2] it was 1.03 fold enrichment (6-mer frequency, TF over GST control); in test [3] it was 1.3 fold enrichment (6-mer frequency, TF over GST control); in test [4], 1.08 fold enrichment (6-mer frequency, TF over GST control); in test [5], 1.14 fold enrichment (6-mer frequency, TF over GST control); in [6], 1.08 fold enrichment (6-mer frequency, TF over GST control). Also, the binding signal was 1.04 fold enrichment (6-mer frequency, TF over GST control) in test [7]; 1.08 fold enrichment (6-mer frequency, TF over GST control) in test [8]; 1.62 fold enrichment (6-mer frequency, TF over GST control) in test [9]; 1.15 fold enrichment (6-mer frequency, TF over GST control) in [10].

With ACATTC, the binding signal is 1.21 fold enrichment (6-mer frequency, TF over GST control) in test [1]; 1.39 fold enrichment (6-mer frequency, TF over GST control) in test [2]; 2.56 fold enrichment (6-mer frequency, TF over GST control) in test [3]; 1.22 fold enrichment (6-mer frequency, TF over GST control) in test [4]; 1.32 fold enrichment (6-mer frequency, TF over GST control) in test [5]; 1.22 fold enrichment (6-mer frequency, TF over GST control) in test [6]. Moreover, the binding signal in [7] was 1.23 fold enrichment (6-mer frequency, TF over GST control); in test [8], 1.31 fold enrichment (6-mer frequency, TF over GST control); in [9] it was 1.4 fold enrichment (6-mer frequency, TF over GST control); in [10] it was 1.29 fold enrichment (6-mer frequency, TF over GST control).

For ACCCTC, the binding signal in test [1] is 1.15 fold enrichment (6-mer frequency, TF over GST control); in test [2], 1.2 fold enrichment (6-mer frequency, TF over GST control); in test [3] it was 1.11 fold enrichment (6-mer frequency, TF over GST control); in [4], 1.24 fold enrichment (6-mer frequency, TF over GST control); in test [5], 1.25 fold enrichment (6-mer frequency, TF over GST control); in test [6] it was 1.01 fold enrichment (6-mer frequency, TF over GST control). The binding signal in [7] was 1.15 fold enrichment (6-mer frequency, TF over GST control); in [8], 1.12 fold enrichment (6-mer frequency, TF over GST control); in test [9], 1.11 fold enrichment (6-mer frequency, TF over GST control); in test [10] it was 1.14 fold enrichment (6-mer frequency, TF over GST control).

As to AATATA, the binding signal in test [1] was 1.3 fold enrichment (6-mer frequency, TF over GST control); in test [2] it was 1.33 fold enrichment (6-mer frequency, TF over GST control); in test [3], 1.38 fold enrichment (6-mer frequency, TF over GST control); in [4], 1.29 fold enrichment (6-mer frequency, TF over GST control); in test [5] it was 1.3 fold enrichment (6-mer frequency, TF over GST control); in [6] it was 1.39 fold enrichment (6-mer frequency, TF over GST control). Besides, the binding signal in test [7] was 1.35 fold enrichment (6-mer frequency, TF over GST control); in [8], 1.5 fold enrichment (6-mer frequency, TF over GST control); in test [9], 1.62 fold enrichment (6-mer frequency, TF over GST control); in test [10], 1.39 fold enrichment (6-mer frequency, TF over GST control).
